# In the supplement of paper PMC8728848:
# Many of the other results were omitted from the sample, so the strongest signals are more common in it than they were.
# Key:
# Experiment in all cases: glycan array binding signal (z-score within array); higher = stronger binding
# Settings in all cases: glycan notation: IUPAC condensed, linker removed; mutation: R343K
# [1] = target: Fuc(a1-2)Gal
# In short: (§1)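 Glycan array data were curated from 3228 arrays in the Consortium for Functional Glycomics database and kept only where the protein sequence was available. Glycan names were converted to IUPAC-condensed notation, and columns mapping to the same glycan were averaged. The binding signal is a within-array Z-score, averaged across arrays of the same protein sequence at different concentrations or buffers and across linkers. Negative Z-scores can be read as non-binding.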
# [2] = target: Fuc(a1-2)Gal(b1-4)GlcNAc(b1-3)Gal(b1-4)GlcNAc(b1-3)Gal(b1-4)GlcNAc
# In short: as §1
# [3] = target: Fuc(a1-2)[GalNAc(b1-3)]Gal
# In short: as §1
# [4] = target: Fuc(a1-3)[Gal(b1-4)]GlcNAc(b1-2)Man(a1-6)[Gal(b1-4)GlcNAc(b1-2)Man(a1-3)]Man(b1-4)GlcNAc(b1-4)GlcNAc
# In short: as §1
# [5] = target: Fuc(a1-3)[Gal(b1-4)]GlcNAc(b1-4)Gal(b1-4)[Fuc(a1-3)]GlcNAc
# In short: as §1
# [6] = target: Gal(b1-3)GalNAc(b1-3)Gal(a1-4)Gal(b1-4)Glc
# In short: as §1
# [7] = target: Gal(b1-4)GalNAc(a1-3)[Fuc(a1-2)]Gal(b1-4)GlcNAc
# In short: as §1
# [8] = target: Gal(b1-4)GlcNAc(a1-6)Gal(b1-4)GlcNAc
# In short: as §1
# [9] = target: Gal(b1-4)GlcNAc(b1-6)GalNAc
# In short: as §1
# [10] = target: Gal3S(b1-3)GlcNAc
# In short: as §1
# [11] = target: Gal3S(b1-3)[Fuc(a1-4)]GlcNAc
# In short: as §1
# [12] = target: Glc(b1-4)Glc
# In short: as §1
# [13] = target: GlcA(b1-6)Gal
# In short: as §1
# [14] = target: GlcNAc(b1-2)Gal(b1-3)GalNAc
# In short: as §1
# [15] = target: Man(a1-2)Man(a1-3)[Man(a1-2)Man(a1-6)]Man
# In short: as §1
# [16] = target: Man(a1-2)Man(a1-3)[Man(a1-2)Man(a1-6)]Man(a1-6)[Man(a1-2)Man(a1-2)Man(a1-3)]Man
# In short: as §1
# [17] = target: Man(a1-2)Man(a1-3)[Man(a1-6)]Man(a1-6)[Man(a1-2)Man(a1-3)]Man(b1-4)GlcNAc(b1-4)GlcNAc
# In short: as §1
# [18] = target: Man(a1-3)[Man(a1-6)]Man(a1-6)[Man(a1-2)Man(a1-3)]Man(b1-4)GlcNAc(b1-4)GlcNAc
# In short: as §1
# [19] = target: Man(a1-3)[Man(a1-6)]Man(a1-6)[Man(a1-3)]Man
# In short: as §1
# [20] = target: Neu5Ac(a2-3)Gal(b1-3)GalNAc(b1-3)Gal(a1-4)Gal(b1-4)Glc
# In short: as §1
# [21] = target: Neu5Ac(a2-3)Gal(b1-3)GalNAc6S
# In short: as §1
# [22] = target: Neu5Ac(a2-3)Gal(b1-3)GlcNAc
# In short: as §1
# [23] = target: Neu5Ac(a2-3)Gal(b1-4)GlcNAc(b1-3)Gal(b1-4)GlcNAc(b1-3)Gal(b1-4)GlcNAc
# In short: as §1
# [24] = target: Neu5Ac(a2-6)GalNAc(b1-4)GlcNAc
# In short: as §1
# [25] = target: Neu5Ac9Ac(a2-6)Gal(b1-4)GlcNAc
# In short: as §1
# [26] = target: Neu5Gc(a2-6)Gal(b1-4)GlcNAc
# In short: as §1
binder,measurement,setting,value
Surfactant Protein D (Human); Neck + Carbohydrate Recognition Domain (NCRD) (Homo sapiens) (protein) MLLFLLSALVLLTQPLGYLEAEMKTYSHRTMPSACTLVMCSSVESGLPGRDRDGREGPRGEKGDPGLPGAAGQAGMPGQAGPVGPKGDNGSVGEPGPKGDTGPSGPPGPPGVPGPAGREGALGKQGNIGPQGKPGPKGEAGPKGEVGAPGMQGSAGARGLAGPKGERGVPGERGVPGNTGAAGSAGAMGPQGSPGARGPPGLKGDKGIPGDKGAKGESGLPDVASLRQQVEALQGQVQHLQAAFSQYKKVELFPNGQSVGEKIFKTAQFVKPFTEAQLLCTQAGGQLASPRSAAENAALQQLVVAKNEAAFLSMTDSKTEGKFTYPTGESLVYSNWAPGEPNDDGGSEDCVEIFTNGKWNDKACGEKRLVVCEF,glycan array binding signal (z-score),[1],-0.147
same,glycan array binding signal (z-score),[2],-0.143
same,glycan array binding signal (z-score),[3],-0.145
same,glycan array binding signal (z-score),[4],-0.147
same,glycan array binding signal (z-score),[5],-0.157
same,glycan array binding signal (z-score),[6],-0.147
same,glycan array binding signal (z-score),[7],-0.145
same,glycan array binding signal (z-score),[8],-0.153
same,glycan array binding signal (z-score),[9],-0.151
same,glycan array binding signal (z-score),[10],-0.155
same,glycan array binding signal (z-score),[11],-0.153
same,glycan array binding signal (z-score),[12],-0.153
same,glycan array binding signal (z-score),[13],-0.146
same,glycan array binding signal (z-score),[14],-0.159
same,glycan array binding signal (z-score),[15],5.42
same,glycan array binding signal (z-score),[16],10.9
same,glycan array binding signal (z-score),[17],5.1
same,glycan array binding signal (z-score),[18],7.96
same,glycan array binding signal (z-score),[19],5.92
same,glycan array binding signal (z-score),[20],-0.155
same,glycan array binding signal (z-score),[21],-0.156
same,glycan array binding signal (z-score),[22],-0.142
same,glycan array binding signal (z-score),[23],-0.143
same,glycan array binding signal (z-score),[24],-0.155
same,glycan array binding signal (z-score),[25],-0.15
same,glycan array binding signal (z-score),[26],-0.155
